{"source": "PubChem BioAssay (NCI)", "note": "About 83,000 compounds went through this panel and 20% of them were active in at least one assay; those are over-represented in the sample as a whole.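 Single-dose data. Exposure time 48 hours. Values below 10 considered active.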 Values without a mark were called inactive. Active and inactive are the calls of the source."}
{"system": "KM12 colon", "experiment": "NCI-60 one-dose screen, 48 h (100 = growth as untreated, 0 = no growth, -100 = all killed)", "conditions": "10 µM unless noted"}
{"compound": "COc1ccc(/C=N/NC(=O)Cn2c(-c3ccc(S(C)(=O)=O)cc3)nc3ccccc32)cc1", "growth": "104%"}
{"compound": "CN(C)CCCn1c2c(c3ccncc3c1=O)C(=O)c1ccccc1-2", "growth": "-12.6% (active)"}
{"compound": "OC1(c2ccccc2)c2ccccc2N(c2ccccc2)c2ccc(Cl)cc21", "note": "(configuration not stated)", "growth": "-87.6% (active)"}
{"compound": "CC1(/C=C/c2ccc(-c3ccccc3)cc2)CCn2cnc3ncnc(c32)N1O", "note": "(configuration not stated)", "growth": "26%"}
{"compound": "C=C1C(=O)O[C@H]2[C@H]1CC/C(COC(=O)/C=C\\C(=O)NCc1ccc(Cn3c(=O)sn(CCCCl)c3=O)cc1)=C\\CC[C@@]1(C)O[C@@H]21", "growth": "99.4%"}
{"compound": "C#Cc1cccc(NC(=O)C2CCCCN2C(=O)CCl)c1", "note": "(configuration not stated)", "growth": "-34.2% [8.25 µM] (active)"}
{"compound": "O=C1CCCC1[n+]1ccccc1", "note": "(configuration not stated)", "growth": "97.6%"}
{"compound": "N#C/C(=C\\c1ccc(-c2cccc(Cl)c2)o1)C(=O)Nc1ncc(Cc2ccc(Cl)cc2)s1", "growth": "48.6%"}
{"compound": "O=S(O)c1cc(Cl)cc(Cl)c1OCc1ccccc1", "growth": "105%"}
{"compound": "O=C(C1=Cc2cc3ccccc3n2Cc2cnnn21)c1ccc(F)cc1", "growth": "90.8%"}
{"compound": "CC(C)Cc1nc(Nc2ccccc2)[nH]c(=O)c1C#N", "growth": "50.6%"}
{"compound": "C[N+]1=C(/C=C/c2ccccc2Cl)C(C)(C)c2ccccc21", "growth": "96.6%"}
{"compound": "CSc1ccc(N2C(=N)C(=S)N(c3ccc(C)cc3)C2=O)cc1", "growth": "96.5%"}
{"compound": "CC[C@H](Nc1nc(N)nc(C)c1C#N)c1nc2cccc(CN(C)c3ncc(C(=O)NO)cn3)c2c(=O)n1-c1ccccc1", "growth": "16.4%"}
{"compound": "CC(C)CCC[C@@H](C)[C@H]1CC[C@H]2[C@@H]3CC=C4c5sc(Nc6cc(C(F)(F)F)cc(C(F)(F)F)c6)nc5CC[C@]4(C)[C@H]3CC[C@]12C", "growth": "102%"}
{"compound": "N#CC1=C(N)Oc2c(sc3c(F)cccc23)C1c1ccc([N+](=O)[O-])cc1", "note": "(configuration not stated)", "growth": "-32.4% (active)"}
{"compound": "c1ccc(-c2c(-c3ccccc3)[n+](Cc3ccc4ccccc4c3)cn2Cc2ccc3ccccc3c2)cc1", "growth": "-80.2% (active)"}
{"compound": "O=C(CSc1nnnn1-c1ccccc1)Nc1ccc(Oc2ccccc2)cc1", "growth": "99.4%"}
{"compound": "Cc1ccc2c(c1)nc(C)n2-c1ncnc2c1CC(C)c1cc(O)ccc1N2C", "note": "(configuration not stated)", "growth": "35.6%"}
{"compound": "Fc1ccc2[nH]cc(-c3nc(-c4c[nH]c5c(Cl)nccc45)cs3)c2c1", "growth": "33.2%"}
{"compound": "COc1ccc(Oc2ccc(/C=C/C(=O)c3ccc(OC)c(OC)c3)cc2)cc1", "growth": "79%"}
{"compound": "CCCCC#Cc1c(I)n(C2OC(CO[Si](C)(C)C(C)(C)C)C3OC(C)(C)OC32)c(=O)n(C(=O)c2ccccc2)c1=O", "note": "(configuration not stated)", "growth": "71.7%"}
{"compound": "O=C(N/N=C/c1ccc(Cl)cc1)c1ccc(NC(=O)c2ccccn2)cc1", "growth": "73.2%"}
{"compound": "COc1cc(-c2cc(-c3ccc(Nc4nc(Nc5ccc(Cl)cc5)nc(Nc5ccc(Cl)cc5)n4)cc3)no2)cc(OC)c1OC", "growth": "83.8%"}
{"compound": "NCCCNc1nc2ccccc2c2c(=O)c3cc(Cl)ccc3sc12", "growth": "-67.4% (active)"}
{"compound": "Cc1ccc(OCCOCCOCCOCCOCCOc2ccc(C)n(O)c2=S)c(=S)n1O", "growth": "23%"}
{"compound": "CC1(C)CC(=O)C2=C(C1)C(c1ccc(Cl)cc1)n1ncc(C#N)c1N2", "note": "(configuration not stated)", "growth": "110%"}
{"compound": "CN(C)/C(N)=N/N=C(\\c1ccccc1)c1ccccn1", "growth": "99.1%"}
{"compound": "c1ccc(Nc2nc3c(s2)CCc2c[nH]cc2-3)nc1", "growth": "92.3%"}
{"compound": "COc1cc2c(cc1OCCCN1CCN(C(=S)SCCC(C#N)(c3ccccc3)c3ccccc3)CC1)N=C[C@@H]1CCCN1C2=O", "growth": "-75.1% (active)"}
{"compound": "O=C(NCCCCCCNC(=O)OCc1ccc2c(Cl)cc(Cl)c(O)c2n1)OCc1ccc2c(Cl)cc(Cl)c(O)c2n1", "growth": "-74.6% (active)"}
{"compound": "O=C(/C=C/c1ccccc1)N(C1CCCCC1)C1CCCCC1", "growth": "95.1%"}
{"compound": "C=CCn1cc(-c2nc3ccccc3s2)c2cc(-c3ccc4c5c(cccc35)C(=O)N(CCO)C4=O)ccc21", "growth": "105%"}
{"compound": "COc1cc(/C=C/C(=O)c2cccc(-n3cc(-c4ccc(Cl)cc4)[nH]c3=O)c2)ccc1O", "growth": "6.79% (active)"}
{"compound": "O=C1Nc2ccc(Cl)cc2/C1=C/c1ccc[nH]1", "growth": "13.5%"}
{"compound": "Cn1c2ccccc2c2c3c(c4c5cc(Br)ccc5n(C)c4c21)C(=O)N(O)C3=O", "growth": "34.1%"}
{"compound": "O=S(=O)(NCCNc1nccc(-c2c(-c3ccc(F)c(O)c3)nc3sccn23)n1)c1ccc(Cl)cc1", "growth": "12.6%"}
